Compound activity (PubChem BioAssay)
Spn MK inh: S. pneumoniae MK inhibitors, primary screen, biochemical, PK/LDH-coupled NADH absorbance; inhibition, % at 10 µM; mevalonate kinase [Streptococcus pneumoniae D39]; purified MK, PK/LDH-coupled NADH absorbance 340 nm; AID 555, 2006; 0.48% of 65,000 active;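 active means ranked among the strongest by inhibition in the single 10 µM screen, a fixed top-ranked set picked for dose follow-up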
Spn DPM-DC inh: S. pneumoniae DPM-DC inhibitors, primary screen, biochemical, PK/LDH-coupled NADH fluorescence. purified DPM-DC. calls only at 10 µM. 0.49% of 65,000 active. AID 556, 2006;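 active means the 320 compounds with the highest percent inhibition in the single-dose primary screen, excluding strongly autofluorescent ones, cut at about 32% in these data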;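 further: kinetic rate of NADH fluorescence loss reporting ADP formed by the decarboxylase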
Fluor 339 460: intrinsic fluorescence of library compounds, ex339/em460 – biochemical, MLSMR library, data from DPM-DC assay, artefact control, profiling panel | compound autofluorescence, ex339/em460 nm, NADH buffer; active compounds read high; 1 = no-compound wells, NADH background | fluorescence fold increase at 10 µM | 5.5% of 65,000 active | AID 709, 2007;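 active means at 10 µM, mean starting fluorescence two-fold or more over control wells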;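 further: signal is the first read of a kinetic run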
PMK inhibit: S. pneumoniae PMK inhibitors, primary screen, biochemical, mevalonate pathway, pilot trial included | purified PMK, PK/LDH-coupled NADH absorbance 340 nm | inhibition, % at 10 µM | 0.49% of 65,000 active | AID 539, 2006;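 active means top-ranked compounds by inhibition in the single 10 µM screen, taking a fixed number of the strongest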;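 further: 0% = full reaction with DMSO carrier and 100% = background rate without enzyme reaction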
A340 absorber: compound light absorbance at 340 nm, profiling panel, artefact control, biochemical, MLSMR library, data from PS, PMK, MK assays. compound absorbance at 340 nm, fold over control. fold change at 10 µM. 65,000 tested, under 10 active;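 active means at 10 µM dose, initial 340 nm absorbance at least 2 fold that of control wells; inactive means change under 2 fold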;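 further: initial absorbance extrapolated from kinetic A340 decline of NADH oxidation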
NADH enzymes: inhibitors of PK/LDH coupling enzymes, profiling panel, artefact control, biochemical, MLSMR library; coupled PK/LDH NADH assays, four targets; IC50, µM (series often up to 10 µM), without a hit: at the highest dose inhibition; 0.02% of 65,000 active;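 active means single-dose screening hits from any of four coupled enzyme assays that gave an IC50 when retested across doses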;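 further: the DPM-DC format reads NADH fluorescence rather than 340 nm absorbance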
* marks the source's active call; other numbers are inactive results; i = inactive; · = no result given; + = active, no number. Compounds with a hit are over-represented: about 6.8% of the library has one in this group of screens.

SMILES	Spn MK inh	Spn DPM-DC inh	Fluor 339 460	PMK inhibit	A340 absorber	NADH enzymes
CCOc1ccccc1CNc1ccc(N2CCOCC2)c(C(=O)O)c1	3	i	2.2*	0	1	5%
O=C(NC1CCCCC1)C1CCN(c2cnccn2)CC1	5	i	1.5	15	1	7%
Cc1cccc(-c2nc(CSCC(=O)N3CCN(Cc4ccc5c(c4)OCO5)CC3)c(C)o2)c1	0	i	1.1	13	0.98	4%
CCOC(=O)C1CCCN(C(=O)CN2CCN(Cc3ccc(Cl)cc3)C2=O)C1 (centres undefined)	5	i	1.1	0	1.1	2%
CN1CCN(CCCNC(=O)c2cc3c(=O)n(C)c4ccccc4c3s2)CC1	12	·	2.1*	0	1.2	6%
CCNC(=O)CN(c1ccc(CC)cc1)S(C)(=O)=O	5	i	1.1	3	1	3%
C#CC1(O)CC(C)N(C)C(C)C1 (centres undefined)	4	i	1.1	8	1	3%
CN(C)CCCNc1oc(-c2ccc(Cl)cc2)nc1C#N	7	·	4.8*	6	1	7%
CCC1CCCCN1C(=O)CSc1nnc(-c2c[nH]c3ccccc23)o1 (centres undefined)	9	i	1.1	16	0.97	11%
COc1ccc(CCn2c(=S)[nH]c3cc(C(=O)NCc4ccco4)ccc3c2=O)cc1OC	0	i	1.3	12	1.1	4%
CC(=O)c1cc2c(O)c(O)ccc2o1	7	i	1.2	3	1.1	3%
CCc1nc(NCC2CCCO2)c(C#N)c2c1COC(C)(C)C2 (centres undefined)	0	·	2.3*	13	1	7%
Nc1cc(N)cc(-c2nc3ccccc3o2)c1	6	i	1.2	7	1	4%
CC(=O)c1sc(NC(=O)c2ccc(Cn3cc(Br)cn3)o2)nc1C	4	i	1.1	6	1.1	3%
CN(C)CCN(Cc1ccccc1)c1ccnc(N(C)C)c1C#N	56*	i	1.4	7	1.1	22%
CCCCc1cc(=O)oc2c(CN(C)C)c(O)c(Cl)cc12	5	·	2.3*	0	1.2	3%
Cc1cccc(-n2c(N)cc(=O)[nH]c2=S)c1	5	i	1.2	16	1.1	7%
COc1ccc(-c2nnc(-c3ccc(N(C)C)cc3)o2)cc1	0	·	2.1*	1	1.1	1%
CN1CCN(c2ncnc3c2[nH]c2ccc(F)cc23)CC1	8	·	2.3*	0	1.1	4%
COc1ccc(S(=O)(=O)N2CCOCC2)cc1C(=O)Nc1cc(C)on1	8	i	1.1	3	1	12%
N#Cc1nc(-c2ccccc2Cl)oc1NCc1ccco1	5	i	1.3	3	1	3%
COc1cccc(-c2cn3nc(C)c(C)nc3n2)c1	10	i	3.1*	13	1.1	12%
O=C(CN1CCN(C2CCCCC2)CC1)c1ccc2cc[nH]c2c1	0	·	2.1*	1	1.1	1%
COc1ccc(-n2c(=O)c3c4c(sc3n3c(C)nnc23)CCCC4)cc1	0	i	1.1	10	1.1	3%
C/C(Cl)=C\Cn1c(N2CCCCCC2)nc2c1c(=O)n(C)c(=O)n2C	6	i	1.1	13	0.99	6%
SMILES	Spn MK inh	Spn DPM-DC inh	Fluor 339 460	PMK inhibit	A340 absorber	NADH enzymes
COc1c(Br)cc2c(C)c(C(=O)O)oc2c1Br	43*	i	1	0	0.99	4%
Cc1ccsc1C1C(C(=O)O)c2ccccc2C(=O)N1C (centres undefined)	53*	+	1.2	85*	1	79%
Cc1cc(-c2ccco2)n2c(nc3ccccc32)c1C#N	7	i	1.1	6	1.1	4%
N#Cc1nc(-c2ccccc2F)oc1NCCN1CCOCC1	5	·	2.1*	20	1.1	13%
O=C(NC1CCCC1)c1cnn2c(C(F)(F)F)cc(-c3ccco3)nc12	3	i	2.9*	18	1.1	15%
CCCCC(=O)NC(Nc1nc(C2CC2)cs1)(C(=O)OCC)C(F)(F)F (centres undefined)	3	i	0.95	9	0.98	8%
O=C(O)C1CSC(CCc2ccccc2)N1 (centres undefined)	2	i	1.1	6	1	3%
O=C(CN(Cc1ccc2c(c1)OCO2)C(=O)c1cnsn1)NC1CCCC1	8	i	1.1	8	1	5%
CCCCS(=O)(=O)c1sc2nc3c(cc2c1N)CCCC3	10	·	3.3*	6	1.1	8%
O=C(c1cc2c(s1)-c1ccccc1OC2)N1CCN(c2ccccn2)CC1	7	·	2.1*	0	1.1	4%
Cc1ccc(OCC(=O)N(C)CCc2ccccn2)cc1	53*	i	1.1	6	1	20%
CCN(CC)C(=O)C1CCCN(Cc2ccc(OC)c(C)c2)C1 (centres undefined)	51*	i	1.1	0	1.1	17%
COC(=O)c1cc(OC)c(OC)cc1NC(=O)c1ccccc1	1	·	2.2*	3	1.1	2%
CCOC(=O)c1[nH]c(=O)[nH]c1COC(=O)c1cc2ccccc2o1	0	i	1.2	5	1	5%
Cc1cccn2c(=O)c3cc(C(=O)NCC4CCCO4)c(=N)n(Cc4cccnc4)c3nc12 (centres undefined)	9	·	3.7*	6	1	8%
CCOc1ccc(Nc2nc(Cc3nnc(SCC(N)=O)o3)cs2)cc1	2	i	1	28*	1	5%
CC(C)[C@H](NC(=O)OC(C)(C)C)c1nnc(SCC(=O)Nc2ccc(Br)cc2)o1	6	i	1	0	1	3%
CCN(C(=O)c1cc2cc(OC)ccc2oc1=O)c1ccccc1	7	i	1.4	10	1.1	7%
COCCOC(=O)C1=C(C)NC2=C(C(=O)CC(C)(C)C2)C1c1cc2c(cc1Br)OCO2 (centres undefined)	4	i	1.7	0	1	3%
CCC(C)C(=O)Nc1cc(C(=O)OC)cc(C(=O)OC)c1 (centres undefined)	1	i	1.2	3	1.1	1%
Fc1ccc(-c2nn3c(C4COc5ccccc5O4)nnc3s2)cc1 (centres undefined)	8	i	1.1	6	0.99	5%
